Values joined by “and” are separate entries in the source; they are usually repeats but may differ in a detail not shown here. Equal entries are not always repeated. More than one record can exist for a structure, and the calls need not agree. Active and inactive are the calls of the source. Rule for the calls: active = hit-call score of the fitted dose curve at least 0.9, where 1 is the maximum; inactive = score below 0.9.
Assays:
[1] = biological target: Paired box protein Pax-6 (Homo sapiens) (UniProt P26367); assay: ATG_Pax6_CIS: Attagene CIS-FACTORIAL HepG2 Assay for human Paired Box 6 (PAX6) (AID 2282956); details: HepG2 CIS-FACTORIAL PAX6 reporter transcription, RNA readout; actives raise or lower the signal
Paired box protein Pax-6 (Homo sapiens), sequence (P26367 whole entry, looked up): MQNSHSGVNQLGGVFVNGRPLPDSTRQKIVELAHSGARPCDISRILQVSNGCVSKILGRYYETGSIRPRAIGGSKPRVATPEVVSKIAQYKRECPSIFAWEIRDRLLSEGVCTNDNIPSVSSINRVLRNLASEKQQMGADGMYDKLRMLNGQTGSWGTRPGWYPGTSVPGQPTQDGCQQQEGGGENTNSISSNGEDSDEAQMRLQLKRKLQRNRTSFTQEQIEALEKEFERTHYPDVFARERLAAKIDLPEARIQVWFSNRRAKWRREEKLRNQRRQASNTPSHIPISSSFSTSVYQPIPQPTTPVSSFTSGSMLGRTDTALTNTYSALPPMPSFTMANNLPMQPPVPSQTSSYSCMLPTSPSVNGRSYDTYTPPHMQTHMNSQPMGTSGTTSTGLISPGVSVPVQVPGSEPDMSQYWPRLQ
Method in brief: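 HepG2 cells transiently transfected with cis-promoter-driven multiplexed reporter units sensing endogenous transcription factor activity; 24 h chemical exposure. Reporter mRNA quantified by RT-PCR, 6-FAM labelling, HpaI digestion and capillary electrophoresis; bidirectional fit versus DMSO baseline.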

[2] = ATG_PXRE_CIS: Attagene CIS-FACTORIAL HepG2 Assay for human Pregnane X Receptor Element (PXRE) (AID 2282957); details: HepG2 Attagene CIS-FACTORIAL PXRE reporter, mRNA; actives raise or lower the signal
Method in brief: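 Transiently transfected HepG2 cells were dosed and incubated for 24 h. RNA was then isolated, DNase-treated, reverse-transcribed and reporter sequences amplified. Labeled, HpaI-digested fragments were quantified by capillary electrophoresis against DMSO.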

[3] = ATG_PPRE_CIS: Attagene CIS-FACTORIAL HepG2 Assay for human Peroxisome Proliferator-activated Response Element (PPRE) (AID 2282958); details: HepG2 PPRE cis-element reporter, Attagene transcription factor profiling; actives raise or lower the signal
Method in brief: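 HepG2 cells are transiently transfected with multiplexed cis-promoter reporter units to report endogenous PPAR activity. After 24 h dosing, reporter mRNA is read by RT-PCR and capillary electrophoresis. Fitting is bidirectional against DMSO.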

[4] = ATG_RORE_CIS: Attagene CIS-FACTORIAL HepG2 Assay for human RAR-related Orphan Receptor Element (RORE) (AID 2282959); details: HepG2 Attagene cis-factorial RORE reporter, mRNA; actives raise or lower the signal
Method in brief: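 HepG2 cells carrying transiently transfected cis-regulated reporter units; RORE-driven reporter mRNA quantified 24 h post-dosing by RT-PCR, 6-FAM primer extension, HpaI digestion and capillary electrophoresis. Bidirectional fit versus DMSO.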

[5] = ATG_Sox_CIS: Attagene CIS-FACTORIAL HepG2 Assay for human SRY-box transcription factor (SOX) (AID 2282960); details: HepG2 Attagene cis-factorial SOX reporter, mRNA; actives raise or lower the signal
Method in brief: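 HepG2 cells transiently transfected with multiple cis-regulated reporter units, then dosed for 24 h. Reporter mRNA quantified by RT-PCR, fluorescent labelling, HpaI digestion and capillary electrophoresis; bidirectional fit versus DMSO.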

[6] = biological target: Transcription factor Sp1 (Homo sapiens) (UniProt P08047); assay: ATG_Sp1_CIS: Attagene CIS-FACTORIAL HepG2 Assay for human Specificity Protein 1 (Sp1) (AID 2282961); details: HepG2 Sp1 cis-reporter transcription, actives raise or lower the signal
Transcription factor Sp1 (Homo sapiens), sequence (P08047 whole entry, looked up): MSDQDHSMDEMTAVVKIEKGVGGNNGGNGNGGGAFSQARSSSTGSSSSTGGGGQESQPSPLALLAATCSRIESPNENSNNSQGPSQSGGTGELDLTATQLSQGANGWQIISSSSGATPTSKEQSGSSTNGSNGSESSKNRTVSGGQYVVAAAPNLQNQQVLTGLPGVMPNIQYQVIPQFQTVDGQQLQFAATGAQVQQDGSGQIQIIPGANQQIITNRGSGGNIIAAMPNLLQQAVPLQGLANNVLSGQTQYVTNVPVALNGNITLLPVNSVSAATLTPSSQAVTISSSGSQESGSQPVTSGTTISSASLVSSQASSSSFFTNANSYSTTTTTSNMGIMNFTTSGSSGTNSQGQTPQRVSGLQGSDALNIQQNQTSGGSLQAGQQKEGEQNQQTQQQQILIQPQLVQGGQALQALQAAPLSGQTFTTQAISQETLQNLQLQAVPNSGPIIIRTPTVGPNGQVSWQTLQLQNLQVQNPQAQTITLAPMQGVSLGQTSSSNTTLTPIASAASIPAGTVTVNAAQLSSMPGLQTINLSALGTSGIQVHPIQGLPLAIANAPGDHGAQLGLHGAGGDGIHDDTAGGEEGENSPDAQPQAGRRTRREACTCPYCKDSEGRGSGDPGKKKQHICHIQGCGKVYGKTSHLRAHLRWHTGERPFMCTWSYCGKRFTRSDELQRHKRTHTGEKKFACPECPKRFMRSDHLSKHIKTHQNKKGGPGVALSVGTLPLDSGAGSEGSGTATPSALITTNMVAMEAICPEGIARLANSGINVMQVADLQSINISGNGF
Method in brief: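 HepG2 cells transiently transfected with multiplexed cis-regulated reporter constructs, chemical exposure 24 h. Reporter mRNA quantified by RT-PCR with capillary electrophoresis; bidirectional fit relative to DMSO.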

[7] = ATG_SREBP_CIS: Attagene CIS-FACTORIAL HepG2 Assay for human Sterol Regulatory Element Binding (SREBP) (AID 2282962); details: HepG2 Attagene cis-factorial SREBP reporter, mRNA; actives raise or lower the signal
Method in brief: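 HepG2 cells transiently transfected with multiplexed cis-promoter reporter units sensing endogenous transcription factors; reporter mRNA measured 24 h after dosing by RT-PCR, 6-FAM labeling, HpaI digestion and capillary electrophoresis. Bidirectional fit versus DMSO.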

[8] = biological target: Signal transducer and activator of transcription 3 (Homo sapiens) (UniProt P40763); assay: ATG_STAT3_CIS: Attagene CIS-FACTORIAL HepG2 Assay for human Signal Transducer and Activator of Transcription 3 (STAT3) (AID 2282963); details: HepG2, Attagene cis-factorial STAT3 reporter transcription; actives raise or lower the signal
Signal transducer and activator of transcription 3 (Homo sapiens), sequence (P40763 whole entry, looked up): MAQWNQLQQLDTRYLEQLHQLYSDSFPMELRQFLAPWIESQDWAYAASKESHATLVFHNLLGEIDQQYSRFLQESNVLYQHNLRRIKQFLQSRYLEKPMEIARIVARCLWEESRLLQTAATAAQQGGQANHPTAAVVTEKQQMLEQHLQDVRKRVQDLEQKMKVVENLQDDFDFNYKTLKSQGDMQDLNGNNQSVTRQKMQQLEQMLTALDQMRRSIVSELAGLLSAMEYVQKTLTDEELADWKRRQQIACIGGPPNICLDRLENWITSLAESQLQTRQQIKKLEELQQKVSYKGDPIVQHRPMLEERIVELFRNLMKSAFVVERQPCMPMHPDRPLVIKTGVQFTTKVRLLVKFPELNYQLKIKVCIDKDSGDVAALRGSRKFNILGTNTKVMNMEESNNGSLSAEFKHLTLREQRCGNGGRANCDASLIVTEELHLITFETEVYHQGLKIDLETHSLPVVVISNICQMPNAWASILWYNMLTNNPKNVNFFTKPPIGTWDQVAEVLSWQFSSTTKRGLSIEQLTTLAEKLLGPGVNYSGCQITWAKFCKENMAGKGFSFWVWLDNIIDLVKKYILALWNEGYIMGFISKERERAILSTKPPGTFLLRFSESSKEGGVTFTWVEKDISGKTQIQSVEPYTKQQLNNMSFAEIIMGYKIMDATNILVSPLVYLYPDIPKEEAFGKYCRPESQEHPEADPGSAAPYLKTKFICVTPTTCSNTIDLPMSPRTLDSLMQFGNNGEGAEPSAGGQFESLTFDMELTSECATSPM
Method in brief: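 Values derive from bidirectional fits relative to DMSO of reporter mRNA levels, measured by RT-PCR with capillary electrophoresis, in HepG2 cells carrying transiently transfected cis-regulated reporter units and exposed 24 h.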

[9] = ATG_TA_CIS: Attagene CIS-FACTORIAL HepG2 Assay for human TA Basal Promoter (AID 2282964); details: HepG2 Attagene CIS-factorial TA basal promoter reporter; actives raise or lower the signal
Method in brief: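 Fluorescence from labelled RT-PCR reporter fragments, separated by capillary electrophoresis, gives the signal. Cells: HepG2 transiently carrying multiple reporter units, 24 h chemical dosing. Gain or loss relative to DMSO.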

[10] = ATG_TCF_b_cat_CIS: Attagene CIS-FACTORIAL HepG2 Assay for human T-Cell-Factor with beta-catenin (TCF/b-cat) (AID 2282965); details: HepG2 TCF/beta-catenin cis-reporter transcription, actives raise or lower the signal
Method in brief: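 Cells of the HepG2 line carry transiently transfected reporter units whose promoters respond to endogenous factors. Twenty-four hours post-dosing, reporter mRNA induction is measured by fluorescent RT-PCR and capillary electrophoresis, with DMSO as baseline.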

Measured: AC50

c1ccc(-c2ccccc2)cc1
inactive: all assays above

O=NN(c1ccccc1)c1ccccc1
active: [2] 27.8 µM
not listed: [3]
inactive: all other assays above

CCCCCCCCCc1ccc(O)cc1
inactive: [1] | [2] | [5] | [6] | [7] | [8] | [10]
active: [2] 169 µM and 11.1 µM | [8] 168 µM | [10] 100 µM

CN(C)CCO
inactive: [1] | [2] | [4] | [5] | [6] | [7] | [8] | [9] | [10]
active: [2] 100 µM

ClC(Cl)=C(c1ccc(Cl)cc1)c1ccc(Cl)cc1
active: [1] 100 µM | [2] 4.93 µM [middle of 4 runs] | [3] 31.7 µM and 78.5 µM and 27.1 µM | [5] 66.7 µM | [6] 95.5 µM [middle of 4 runs] | [7] 130 µM and 169 µM
inactive: [1] | [3] | [4] | [5] | [7] | [8] | [9] | [10]

CCSC(=O)N(CC)C1CCCCC1
active: [2] 12.3 µM
inactive: all other assays above

O=C(NC(=O)c1cc(F)c(F)cc1Cl)Nc1cc(F)ccc1N1CCC(C(=O)O)CC1
active: [2] 4.65 µM | [7] 4.65 µM
not listed: [9]
inactive: all other assays above

ClC1=C(Cl)[C@]2(Cl)[C@@H]3[C@H]4C[C@H]([C@@H]5O[C@H]45)[C@@H]3[C@@]1(Cl)C2(Cl)Cl
active: [2] 1.58 µM | [10] 4.74 µM
inactive: all other assays above

CC(C)(O)C(=O)Nc1ccc([N+](=O)[O-])c(C(F)(F)F)c1
active: [1] 48.9 µM | [2] 20.9 µM [middle of 4 runs]
inactive: [1] | [4] | [5] | [6] | [7] | [8] | [10]

O=C(O)C(F)(F)C(F)(F)C(F)(F)C(F)(F)C(F)(F)C(F)(F)C(F)(F)C(F)(F)C(F)(F)F
inactive: [2] | [4] | [5] | [6] | [7] | [8] | [9]
active: [1] 49 µM and 33 µM and 54.8 µM | [2] 57.5 µM | [4] 50.5 µM and 32.8 µM | [5] 33.4 µM | [10] 45 µM and 35.7 µM and 14.7 µM

CCC(=O)O[C@H]1CC[C@H]2[C@@H]3CCC4=CC(=O)CC[C@]4(C)[C@H]3CC[C@]12C
active: [1] 132 µM and 100 µM | [2] 26.7 µM [middle of 4 runs] | [4] 119 µM | [5] 152 µM | [6] 164 µM and 181 µM | [7] 137 µM [middle of 4 runs] | [10] 100 µM and 92.5 µM
inactive: [1] | [3] | [4] | [5] | [6] | [8] | [10]

Clc1ccc(C(c2ccccc2Cl)C(Cl)(Cl)Cl)cc1 (stereo not drawn)
inactive: [1] | [3] | [4] | [5] | [6] | [7] | [8] | [10]
active: [1] 70.5 µM | [2] 3.54 µM [middle of 4 runs] | [6] 70.5 µM | [7] 93.9 µM

Oc1ccc(C(c2ccc(O)cc2)(C(F)(F)F)C(F)(F)F)cc1
inactive: [1] | [5] | [6] | [7] | [8] | [9] | [10]
active: [1] 8.18 µM and 16.2 µM | [2] 4.15 µM [middle of 4 runs] | [6] 18.8 µM and 18.4 µM | [10] 11.1 µM and 8.78 µM

Cc1ccccc1O
not listed: [9]
inactive: all other assays above

Nn1cnnc1
not listed: [9]
inactive: all other assays above

Sc1ccccc1
inactive: [1] | [2] | [4] | [5] | [6] | [7] | [8] | [9] | [10]
active: [2] 25.4 µM

Cc1cc(-c2ccc(N)c(C)c2)ccc1N
inactive: [1] | [2] | [4] | [5] | [6] | [7] | [8] | [10]
active: [2] 46.7 µM

CCCCCCCCOC(=O)c1ccccc1C(=O)OCCCCCCCC
active: [2] 5.64 µM
inactive: all other assays above

CC#Cc1cc(C)nc(Nc2ccccc2)n1
active: [1] 68.1 µM | [2] 26.5 µM | [4] 51.6 µM | [9] 100 µM | [10] 41.8 µM
inactive: [3] | [5] | [6] | [7] | [8]

O=C(O)C(F)(F)C(F)(F)C(F)(F)C(F)(F)C(F)(F)C(F)(F)C(F)(F)C(F)(F)F
active: [1] 224 µM and 50 µM | [2] 22.7 µM and 38.2 µM and 13.6 µM | [3] 33.4 µM and 89.8 µM and 34 µM | [4] 214 µM and 34.7 µM | [9] 50 µM | [10] 33.4 µM and 150 µM and 50 µM
inactive: [1] | [4] | [5] | [6] | [7] | [8] | [9]

CCC(C)(c1ccc(O)cc1)c1ccc(O)cc1
inactive: [1] | [4] | [5] | [6] | [8] | [10]
active: [1] 52.8 µM and 62.6 µM and 24.6 µM | [2] 1.13 µM [middle of 4 runs] | [4] 59.1 µM and 21.5 µM | [6] 24.4 µM | [7] 33.4 µM and 41.5 µM and 13.9 µM | [10] 39.7 µM and 49.7 µM and 47.8 µM

NS(=O)(=O)C(F)(F)C(F)(F)C(F)(F)C(F)(F)C(F)(F)C(F)(F)C(F)(F)C(F)(F)F
inactive: [1] | [2] | [4] | [5] | [7] | [8] | [10]
active: [1] 54.8 µM and 92.1 µM | [2] 246 µM | [4] 78 µM | [5] 83.8 µM | [6] 24.4 µM and 38.7 µM and 27.6 µM | [7] 38.9 µM and 50 µM | [10] 150 µM

Cc1cc(O)ccc1Cl
not listed: [9]
inactive: all other assays above

Cc1ccccc1CO[C@@H]1C[C@@]2(C(C)C)CC[C@]1(C)O2
active: [2] 2.14 µM | [3] 50 µM | [7] 14.7 µM
not listed: [9]
inactive: all other assays above

CC(C)(c1ccccc1)c1ccc(O)cc1
inactive: [1] | [4] | [5] | [6] | [7] | [8] | [9] | [10]
active: [1] 52.3 µM and 39.5 µM | [2] 2.59 µM [middle of 4 runs] | [4] 48.9 µM | [5] 50.8 µM | [6] 51.9 µM and 53.1 µM | [8] 55.9 µM and 54.6 µM | [9] 54 µM | [10] 39.9 µM and 54.5 µM

CCOC(=O)C(O)(c1ccc(Cl)cc1)c1ccc(Cl)cc1
active: [2] 3.33 µM
inactive: all other assays above

O=C(N[C@H]1CN2CCC1CC2)c1cc2ccoc2cn1
inactive: all assays above

N#Cc1ccc(N(CC(N)=O)CC(F)(F)F)cc1C(F)(F)F
not listed: [9]
inactive: all other assays above

CCCCCCCCCC[N+](C)(C)CCCCCCCCCC
active: [1] 7.61 µM | [3] 185 µM | [4] 19.8 µM | [6] 190 µM | [7] 3.63 µM | [10] 11 µM
inactive: [2] | [5] | [8]

Reference: PubChem BioAssay (EPA / NIEHS)
